This is an account of results in PubChem BioAssay (NCI).

Test systems include SR leukemia; RPMI-8226 leukemia; OVCAR-8 ovarian; OVCAR-5 ovarian; SK-OV-3 ovarian; IGROV1 ovarian; OVCAR-3 ovarian; HS 578T breast; NCI/ADR-RES ovarian; T-47D breast; BT-549 breast; MDA-MB-435 melanoma; SW-620 colon; MCF7 breast; HCT-116 colon; HCC-2998 colon; KM12 colon.
Assay in all cases: NCI-60 one-dose screen, 48 h (100 = growth as untreated, 0 = no growth, -100 = all killed)
What all share (conditions): 10 µM unless noted

Molecules are shown by their SMILES. About 83,000 compounds went through this panel and 20% of them were active in at least one assay; those are over-represented in the sample as a whole.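 Interpretation: 100, growth as untreated; towards 0, rising growth inhibition; 0, no net growth; 0 to -100, cell death. Compounds scoring below 10 were considered active.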 Unmarked numbers belong to inactive results. The source made the active and inactive calls.

Consider `S=c1[nH]nc2ccccn12`, for which the growth in the experiment with SR leukemia is 95.7%; in the experiment with RPMI-8226 leukemia it was 108%; in the experiment on OVCAR-8 ovarian it was 125%; with OVCAR-5 ovarian, 108%; in the experiment on SK-OV-3 ovarian, 114%; in the experiment with IGROV1 ovarian, 115%. The growth with OVCAR-3 ovarian was 124%; in the experiment on HS 578T breast, 98.5%; in the experiment with NCI/ADR-RES ovarian it was 100%; in the experiment with T-47D breast it was 106%; with BT-549 breast, 110%; with MDA-MB-435 melanoma it was 108%. The growth in the experiment on SW-620 colon is 105%; in the experiment with MCF7 breast, 94.3%; with HCT-116 colon, 108%; in the experiment on HCC-2998 colon, 102%; with KM12 colon, 116%.

With `Cn1cc(-c2nc(-c3cn(C)c4ncccc34)cs2)c2cc(F)ccc21`, the growth is 22.4% with SR leukemia; 38% with RPMI-8226 leukemia; 54.6% in the experiment with OVCAR-8 ovarian; 56.3% in the experiment with OVCAR-5 ovarian; 57.4% in the experiment with SK-OV-3 ovarian; 44.2% in the experiment on IGROV1 ovarian. Also, the growth is 1.46% (active) in the experiment on OVCAR-3 ovarian; 76.4% with HS 578T breast; 10.8% in the experiment with NCI/ADR-RES ovarian; 48.1% with T-47D breast; 49% with BT-549 breast; -15.1% (active) in the experiment with MDA-MB-435 melanoma. For the same compound, the growth with SW-620 colon was 26.9%; with MCF7 breast, 20%; in the experiment on HCT-116 colon, 18.6%; in the experiment on KM12 colon, 22.2%.

Regarding `O=C(O)c1cccc2c1C(=O)N(c1ccc3c(c1)Cc1ccccc1-3)C2=O`, the growth in the experiment on SR leukemia was 102%; in the experiment on RPMI-8226 leukemia, 110%; with OVCAR-8 ovarian it was 107%; in the experiment on OVCAR-5 ovarian it was 116%; with SK-OV-3 ovarian it was 114%; with IGROV1 ovarian it was 125%. Also, the growth in the experiment with OVCAR-3 ovarian was 122%; in the experiment with HS 578T breast it was 112%; in the experiment with NCI/ADR-RES ovarian, 116%; with T-47D breast it was 106%; in the experiment on MDA-MB-435 melanoma, 111%; with SW-620 colon it was 105%. Moreover, the growth in the experiment with MCF7 breast is 93.9%; in the experiment on HCT-116 colon it was 112%; in the experiment on HCC-2998 colon, 102%; with KM12 colon, 109%.

Take `COc1cc2[nH]c(C(=O)c3cc(OC)c(OC)c(OC)c3)c(N)c2cc1C#CCO`: the growth is 0.173% (active) in the experiment on SR leukemia; 26.8% in the experiment with RPMI-8226 leukemia; 31.7% with OVCAR-8 ovarian; 15.9% in the experiment on OVCAR-5 ovarian; 18.3% in the experiment with SK-OV-3 ovarian; 22.9% in the experiment with IGROV1 ovarian. Besides, the growth was -17.8% (active) in the experiment with OVCAR-3 ovarian; 19.8% in the experiment with HS 578T breast; 37.8% in the experiment with NCI/ADR-RES ovarian; 56% with T-47D breast; 54% in the experiment with BT-549 breast; -27.1% (active) with MDA-MB-435 melanoma. The growth with SW-620 colon was 16.9%; in the experiment with MCF7 breast it was 10.1%; in the experiment with HCT-116 colon, 10%; with HCC-2998 colon, 13.5%; in the experiment on KM12 colon, 10.8%.

Take `C#Cc1cc2c(N)c(C(=O)c3cc(OC)c(OC)c(OC)c3)[nH]c2cc1OC`: the growth in the experiment with SR leukemia is 7.33% (active); with RPMI-8226 leukemia it was 26.7%; in the experiment with OVCAR-8 ovarian, 47.8%; in the experiment with OVCAR-5 ovarian, 37.5%; with SK-OV-3 ovarian it was 28.8%; in the experiment on IGROV1 ovarian it was 32.6%. For the same compound, the growth is 0.789% (active) in the experiment on OVCAR-3 ovarian; 1.91% (active) with HS 578T breast; 21.9% in the experiment on NCI/ADR-RES ovarian; 25.7% in the experiment with T-47D breast; 57.4% in the experiment on BT-549 breast; -15.8% (active) in the experiment on MDA-MB-435 melanoma. Further, the growth was 18.4% in the experiment on SW-620 colon; 19.7% in the experiment with MCF7 breast; 29.9% in the experiment with HCT-116 colon; 64.3% in the experiment on HCC-2998 colon; 31.5% with KM12 colon.

For `C/C(=N\NC(=O)C(C)SC(C)C(=O)N/N=C(\C)c1cccnc1)c1cccnc1` (centres undefined), the growth with SR leukemia is 79.6%; with RPMI-8226 leukemia it was 101%; with OVCAR-8 ovarian, 109%; in the experiment on OVCAR-5 ovarian, 110%; with SK-OV-3 ovarian, 109%; in the experiment on IGROV1 ovarian, 102%. The growth in the experiment on OVCAR-3 ovarian is 114%; in the experiment on HS 578T breast it was 101%; with NCI/ADR-RES ovarian it was 108%; with T-47D breast it was 104%; in the experiment on BT-549 breast, 106%; with MDA-MB-435 melanoma it was 106%. Further, the growth in the experiment with SW-620 colon was 96.9%; in the experiment with MCF7 breast, 95.7%; in the experiment on HCT-116 colon, 110%; in the experiment with KM12 colon, 107%.

`CC(CNc1nc(Nc2ccc(Cl)c(Cl)c2)nc(C(Cl)(Cl)Cl)n1)N(C)C` (centres undefined): the growth is -42.6% (active) in the experiment on SR leukemia; -12.5% (active) with RPMI-8226 leukemia; -50.8% (active) in the experiment with OVCAR-8 ovarian; 33.7% in the experiment on OVCAR-5 ovarian; 25.9% with SK-OV-3 ovarian; -5.99% (active) in the experiment on IGROV1 ovarian. For the same compound, the growth is -67.8% (active) in the experiment on OVCAR-3 ovarian; -20.8% (active) in the experiment with HS 578T breast; -23.6% (active) with NCI/ADR-RES ovarian; 20.4% in the experiment on T-47D breast; 45.6% in the experiment with BT-549 breast; -47.1% (active) in the experiment with MDA-MB-435 melanoma. Further, the growth in the experiment with SW-620 colon was -74.8% (active); in the experiment with MCF7 breast, -64.8% (active); with HCT-116 colon, -88.7% (active); in the experiment on HCC-2998 colon, -79.4% (active); with KM12 colon it was -88.4% (active).

In the case of `COc1ccc2[nH]cc(-c3nc(-c4c[nH]c5ncccc45)cs3)c2c1`, the growth in the experiment with SR leukemia is -7.54% (active); in the experiment on RPMI-8226 leukemia, 40.9%; in the experiment on OVCAR-8 ovarian, 44.8%; with OVCAR-5 ovarian, 81.5%; in the experiment with SK-OV-3 ovarian it was 41.4%; in the experiment with IGROV1 ovarian, 30.7%. The growth in the experiment with OVCAR-3 ovarian was 50.6%; in the experiment with HS 578T breast it was 57.5%; in the experiment on NCI/ADR-RES ovarian, 47%; in the experiment on T-47D breast it was 67.1%; in the experiment with BT-549 breast, 36.8%; in the experiment on MDA-MB-435 melanoma it was 54%. In addition, the growth with SW-620 colon is 19%; with HCT-116 colon, 18.1%; in the experiment on HCC-2998 colon it was 70.4%; in the experiment on KM12 colon, 25.3%.

As to `CCOc1ccc(NC(=O)c2ccccc2-c2ccccc2C(=O)O)cc1`, the growth with SR leukemia was 89.7%; in the experiment with RPMI-8226 leukemia, 101%; in the experiment on OVCAR-8 ovarian, 111%; in the experiment on OVCAR-5 ovarian it was 98.6%; in the experiment with SK-OV-3 ovarian, 109%; in the experiment with IGROV1 ovarian, 110%. Also, the growth in the experiment with OVCAR-3 ovarian is 110%; in the experiment on HS 578T breast, 103%; in the experiment with NCI/ADR-RES ovarian, 108%; in the experiment with T-47D breast, 103%; in the experiment on BT-549 breast it was 108%; in the experiment on MDA-MB-435 melanoma, 104%. Besides, the growth with SW-620 colon was 107%; in the experiment with MCF7 breast it was 97.4%; in the experiment on HCT-116 colon it was 103%; with HCC-2998 colon, 103%; in the experiment with KM12 colon, 110%.
